From publication PMC7819943, “Rice protein-binding microarrays: a tool to detect cis-acting elements near promoter regions in rice”
In all, about 35,000 sequences were measured (“fluorescence intensity (a.u.)”: median about 10,000, highest 2% from about 52,000 on). This excerpt belongs to a sample that is enriched for the highest values.

Each sequence was assayed against T1, OsWOX13 (Oryza sativa, UniProt Q5QMM3 1-267) (assay: protein-binding microarray (RPBM); PBS, 2% BSA, 51.3 ng/ul salmon testes DNA, 50 uM zinc acetate, 200 nM TF, 25 C, 1 h; high values mean tight binding). Conditions: protein: recombinant; tags: N-terminal polyhistidine and DsRed monomer fusion (pET32a); label: CyDye5-dUTP incorporated in the synthesized complementary strand; 3' TTTTT single-stranded linker to array surface; dsDNA, one strand shown.
T1 sequence: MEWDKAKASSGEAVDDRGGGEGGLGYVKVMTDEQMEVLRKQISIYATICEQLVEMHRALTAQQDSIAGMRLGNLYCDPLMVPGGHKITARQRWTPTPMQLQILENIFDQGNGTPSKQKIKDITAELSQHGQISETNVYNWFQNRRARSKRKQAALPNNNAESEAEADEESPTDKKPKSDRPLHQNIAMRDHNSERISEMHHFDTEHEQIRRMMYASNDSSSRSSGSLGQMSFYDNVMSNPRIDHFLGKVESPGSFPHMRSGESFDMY
How it was run: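 Binding signal here means per-feature fluorescence intensity in arbitrary units. The values were read on an Axon 4000B scanner after a custom Agilent array, double-stranded by primer extension with Cy5-dUTP, was incubated with 200 nM protein at 25 °C for 1 h in PBS with 2% BSA, salmon testes DNA and 50 µM zinc acetate, then washed. The proteins were transcription factors with an N-terminal polyhistidine tag and DsRed, expressed in E. coli BL21-CodonPlus and purified on Ni–NTA.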
With “CTAATGAGCCTAATTAATCCATGATTAGCCTATGTGATGCCGGAGTCACCTAGTGCAG” the binding signal was 43000 fluorescence intensity (a.u.).
With “AAACTGATTCTTTGATTATTGACGTCTCATAGACCTACGTCGGAGTCACCTAGTGCAG” the binding signal was 31600 fluorescence intensity (a.u.).
For “AAGATTTGTCTCATAAATTAGTCGCAATATGTGTAATTAGCGGAGTCACCTAGTGCAG”, the binding signal was 7560 fluorescence intensity (a.u.).
For “TCATTGATTGATTGGTACTACTACTGCTAGAAGAAAAGGCCGGAGTCACCTAGTGCAG”, the binding signal was 55200 fluorescence intensity (a.u.).
In the case of “CTACAATTTATCATAAACTTGATAAAATATAAACAAATTCCGGAGTCACCTAGTGCAG”, the binding signal was 4240 fluorescence intensity (a.u.).
“ACGTTGATTAGTTAGTACTAACCTACTCCTACGTGTTAACCGGAGTCACCTAGTGCAG” was tested, and the binding signal was 30400 fluorescence intensity (a.u.).
For “GACTAAATTTTAATCCCTATCACATCGGATATTTGACACTCGGAGTCACCTAGTGCAG”, the binding signal was 7230 fluorescence intensity (a.u.).
In the case of “TTTACAAACACGCAAATTAAAATTTTATTTATACAATTAACGGAGTCACCTAGTGCAG”, the binding signal was 4180 fluorescence intensity (a.u.).
For “ATACTAATTATACGGTCACACCTATCCGTTGCATGATGCACGGAGTCACCTAGTGCAG”, the binding signal was 21100 fluorescence intensity (a.u.).
For “AATTGGCTTGGCTAATTAATTACTCCATTTGCGAACATGGCGGAGTCACCTAGTGCAG”, the binding signal was 4010 fluorescence intensity (a.u.).
In the case of “TGTGATTAATTGGTAATCTGCTTTTACAAGCTTCAATTGCCGGAGTCACCTAGTGCAG”, the binding signal was 60400 fluorescence intensity (a.u.).
With “AGTCTAATTGAGTGATTGTATACATGTTCAATGTTCATGGCGGAGTCACCTAGTGCAG” the binding signal was 65300 fluorescence intensity (a.u.).
For “CTTAATTACAAATTTGAAATTAATTTGCTAGGTATGTTTACGGAGTCACCTAGTGCAG”, the binding signal was 63900 fluorescence intensity (a.u.).
With “ATTGATGAATGTTGACAAACCTGGTTTGATTTGGAGGGAACGGAGTCACCTAGTGCAG” the binding signal was 23500 fluorescence intensity (a.u.).
For “TTAATTGTTTTATCCTATTAATTGGTAGAAGCGGTATTTTCGGAGTCACCTAGTGCAG”, the binding signal was 26700 fluorescence intensity (a.u.).
With “ACATTCCAAAATTTGACCAAATTTGTTCACTCGTTGACTGCGGAGTCACCTAGTGCAG” the binding signal was 3660 fluorescence intensity (a.u.).
With “GATGAAACATTTGACATGAACTAAATTTTGTTCGGCAGTTCGGAGTCACCTAGTGCAG” the binding signal was 5180 fluorescence intensity (a.u.).
With “ATAAATAACTTTGATATAAATTGTTTGAATAAAACTAATGCGGAGTCACCTAGTGCAG” the binding signal was 14300 fluorescence intensity (a.u.).
For “TTATTTGACACAATGCGATTGAATTGGGGTGCAGGAGTATCGGAGTCACCTAGTGCAG”, the binding signal was 6780 fluorescence intensity (a.u.).
In the case of “CATAAACTGAAGCTCATAATTGTTTGTGAAATCGTTTATCCGGAGTCACCTAGTGCAG”, the binding signal was 16900 fluorescence intensity (a.u.).
In the case of “TTATTAATTGATAAAATATAGAAATATTGATTTATTGTTTCGGAGTCACCTAGTGCAG”, the binding signal was 52500 fluorescence intensity (a.u.).
With “ATAATGGATTGCTTGTTCCAGCACTGAATGTGCTGCCAAGCGGAGTCACCTAGTGCAG” the binding signal was 6550 fluorescence intensity (a.u.).
“AGCTCTGATTGAATTAGCTAATTATGGTTGCACGTCTAAGCGGAGTCACCTAGTGCAG” was tested, and the binding signal was 59600 fluorescence intensity (a.u.).
With “TTAATTATTTGAGCAAATTTAATGGGATGAGGGAATGATGCGGAGTCACCTAGTGCAG” the binding signal was 24800 fluorescence intensity (a.u.).
For “TTTTATAATGATACTTAATTAATCATGTGCTAATAATCACCGGAGTCACCTAGTGCAG”, the binding signal was 9330 fluorescence intensity (a.u.).
With “TGTTACTAATTTATTTGGAGGCTTCATGGTTGACCTATTGCGGAGTCACCTAGTGCAG” the binding signal was 3440 fluorescence intensity (a.u.).
“TGAAATTATTAGCAGGGTTTTAAATCTTCTGTTATAGCTGCGGAGTCACCTAGTGCAG” was tested, and the binding signal was 4040 fluorescence intensity (a.u.).
With “CTGTTTGATTTAGCTTAGGATTATTAGGTGTAAGCTGAAACGGAGTCACCTAGTGCAG” the binding signal was 3910 fluorescence intensity (a.u.).
With “TCCTCTCTTAATTAATTATTAGCTCGTGTTAATTGTTAAACGGAGTCACCTAGTGCAG” the binding signal was 32800 fluorescence intensity (a.u.).
With “ATGATAGATTAAATCAAATTATCATGTTATGGGTATAGCCCGGAGTCACCTAGTGCAG” the binding signal was 53200 fluorescence intensity (a.u.).
“AGTCAAATTAATCACGCAGCTGAATGCTGAATAATGTGTCCGGAGTCACCTAGTGCAG” was tested, and the binding signal was 24000 fluorescence intensity (a.u.).
For “ATAGATAGATAGATAATAGATAGATAGAAGATAGATAGATCGGAGTCACCTAGTGCAG”, the binding signal was 44600 fluorescence intensity (a.u.).
For “CCCGTACGTGTTACCTAATCATGATGGGATGCCATAATACCGGAGTCACCTAGTGCAG”, the binding signal was 3570 fluorescence intensity (a.u.).
“TTTATAACATTGTTAATTGATTAGGCATGCAATGCCATATCGGAGTCACCTAGTGCAG” was tested, and the binding signal was 32300 fluorescence intensity (a.u.).
“TAGCTTAGCTCGTATTCGTATAAAACGTAGTACAAGGTTCCGGAGTCACCTAGTGCAG” was tested, and the binding signal was 61300 fluorescence intensity (a.u.).
With “CATGATTAATCAAGTTAATTATTATACACTAAATATTGGACGGAGTCACCTAGTGCAG” the binding signal was 59600 fluorescence intensity (a.u.).
For “CCGAAATTTGTCTCTTAATCATATACCGCACTTTCTGCCACGGAGTCACCTAGTGCAG”, the binding signal was 16100 fluorescence intensity (a.u.).
“TTAATTACAAATTGATTTGATCACGTAGATAATTACATCACGGAGTCACCTAGTGCAG” was tested, and the binding signal was 62000 fluorescence intensity (a.u.).
“AATGTAATGTAACAAATTTGTCTAAAAGGATTGAACTTGGCGGAGTCACCTAGTGCAG” was tested, and the binding signal was 12400 fluorescence intensity (a.u.).
“AATTTTGATAGGGTAGAATTGAAAATGTTTATTTGGATTGCGGAGTCACCTAGTGCAG” was tested, and the binding signal was 10500 fluorescence intensity (a.u.).
With “ATATAGATTTACGTTGGATTTATACTGATTCTAACCAAATCGGAGTCACCTAGTGCAG” the binding signal was 13600 fluorescence intensity (a.u.).
In the case of “AGAGGGTGGGGACATGGGGATTGATTTCACCTGTAGGATTCGGAGTCACCTAGTGCAG”, the binding signal was 3430 fluorescence intensity (a.u.).
With “CGTTTTGATGGATGGCTCAGATCGGTTCCGAATCGATCAACGGAGTCACCTAGTGCAG” the binding signal was 5120 fluorescence intensity (a.u.).
For “TCAAACAAACCAATCAATCAATCAATCAGGGGATTCTTACCGGAGTCACCTAGTGCAG”, the binding signal was 42300 fluorescence intensity (a.u.).
“TAGATAGATAGAAGATAATAGAAGATAGATAATAGAAGATCGGAGTCACCTAGTGCAG” was tested, and the binding signal was 10200 fluorescence intensity (a.u.).
With “AAACTGTTTTAATAATAGATAGATAGATAGATAGATAGATCGGAGTCACCTAGTGCAG” the binding signal was 18200 fluorescence intensity (a.u.).
For “GTTAGTAATGTTGATTAGTGCATGGCTTATTTGGTTGCACCGGAGTCACCTAGTGCAG”, the binding signal was 15600 fluorescence intensity (a.u.).
“ATGATTGCCGTATGATATGTGATACGAAAGAGTTGGGGATCGGAGTCACCTAGTGCAG” was tested, and the binding signal was 32700 fluorescence intensity (a.u.).
With “GTGATCACCCTTTGATTGACCCGCACCCGCATCCCTTTCCCGGAGTCACCTAGTGCAG” the binding signal was 35500 fluorescence intensity (a.u.).
“ACAATCTTATAGCTAATTTATTATATATGTTAGCTTTAAGCGGAGTCACCTAGTGCAG” was tested, and the binding signal was 4320 fluorescence intensity (a.u.).
“AATTCAAGCTCATCACTGATTTGATAAGACATTAAGATAGCGGAGTCACCTAGTGCAG” was tested, and the binding signal was 4050 fluorescence intensity (a.u.).
With “AGTGATTAATGAGACAAATAGTACTTTATTGTGACAAGTACGGAGTCACCTAGTGCAG” the binding signal was 30900 fluorescence intensity (a.u.).
For “TATCAAATTTATCCATTTGTTAATGTTGTAATAATTAAAACGGAGTCACCTAGTGCAG”, the binding signal was 6890 fluorescence intensity (a.u.).
“TATGATTGATATCCACGAATTGAAGAAGAAGTTGCATTGCCGGAGTCACCTAGTGCAG” was tested, and the binding signal was 55300 fluorescence intensity (a.u.).
